Only some compounds are listed: those with a hit (about 12% of all), similar ones and a draw of the others.
AMA1 RON2 block = qHTS for Inhibitors of AMA1-RON; Towards Development of Antimalarial Drug Lead: Primary Screen; Plasmodium falciparum AMA1 (3D7) - RON2 peptide interaction; AlphaScreen AMA1-biotinylated RON2 peptide binding; Potency, µM (series often up to 58.2 µM), usual class: inhibitors; actives 0.2% (n = 360,000); AID 720542, 2013; also: nearly all actives have a fitted effect of over 45% in size
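AMA1 (3D7) with his tag at 25 nM final met compounds first, then biotinylated RON2 peptide at 25 nM; detection used donor plus acceptor beads, 10 µg/mL apiece, read by AlphaScreen after 30 min at room temperature.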
Pf growth 96h = Primary qHTS for delayed death inhibitors of the malarial parasite plastid, 96 hour incubation | P. falciparum luciferase reporter growth, 96 h | Potency, µM (titrated, usually from 28.7 µM), actives largely listed as inhibitors | actives 6.9% (n = 320,000)
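Luminescence readout: decreased luciferase signal marks inhibited growth of reporter-expressing P. falciparum in infected red cells (2% hematocrit, 0.05% parasitemia final), exposed to compound two generations (96 h, 37 C, 5% CO2).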
HCV inh = qHTS Assay for Inhibitors of Hepatitis C Virus (HCV); Potency, µM (highest dose often 41.8 µM), most hits filed as inhibitors; Huh7.5.1 HCVcc-Cre infection, luciferase reporter, 44 h; AID 651820, 2012; actives 3.4% (n = 340,000)
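Infectious HCV cell culture screen: compound-treated cells (1,000/well, pre-plated 4 h) are infected with HCVcc-Cre at roughly 0.5 moi and grown 44 h. Infection is quantified by luciferase signal after 15 min substrate incubation at room temperature.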
SARS PLpro yeast = qHTS of Yeast-based Assay for SARS-CoV PLP; S. cerevisiae expressing SARS-CoV PLpro, growth rescue; Potency, µM (top dose mostly 32.9 µM), hits mostly activators; actives 0.19% (n = 330,000); calls by dose curve; also: nearly all actives have a fitted effect of over 55% in size
NS1 function inh = qHTS Assay for Inhibitors of Influenza NS1 Protein Function. Potency, µM (series often up to 46.1 µM). actives 0.4% (n = 270,000); calls by dose curve; also: actives are rising curves; nearly all actives have a fitted effect of over 50% in size
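S. cerevisiae expressing influenza A NS1, grown in glucose, washed, then diluted 1:100 into pH 6.0 -URA galactose medium with 23 nl compound. Growth recovery read as OD600; NS1-free strain serves as control.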
Pf growth 48h = Primary qHTS for delayed death inhibitors of the malarial parasite plastid, 48 hour incubation | actives 5.9% (n = 310,000) | P. falciparum luciferase growth in erythrocytes, 48 h | AID 504832, 2011 | Potency, µM (series often up to 28.7 µM), most hits filed as inhibitors
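First compound was added to culture medium, then infected red cells at 0.1% parasitemia and 2% hematocrit (final). After incubation at 37 C under 5% CO2, luciferase detection reagent was dispensed and light output recorded.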
Hits are given with their value; - = inactive; ? = inconclusive; . = no result given; [ ] = another dose, or the depositor's remark. Unless noted, calls follow the shape of the dose curve; as a rule, active = well fitted curve in the direction sought with a large enough effect; inconclusive = small, poorly fitted or top-dose-only effect, or another doubt; inactive = no such curve, though single readings can be large; an effect the other way counts as inactive or inconclusive.

SMILES	AMA1 RON2 block	Pf growth 96h	HCV inh	SARS PLpro yeast	NS1 function inh	Pf growth 48h
COc1ccc(CC(=O)NNC(=O)c2cnccn2)cc1	-	-	-	-	-	-
CCOc1cc2[nH]c(=O)n(CCCCCC(=O)NC3CCCC3)c(=O)c2cc1OCC	-	10µM	-	-	-	?
CCOC(=O)CSc1nc2cc(C(=O)OC)ccc2c(=O)n1CCN1CCOCC1	-	?	-	-	-	-
CC1(C)C[C@H]2C=C(C=O)[C@]3(C=O)C[C@]3(C)[C@H]2C1	-	?	3.16µM	-	-	?
CCOc1ccccc1NC(=O)CN(c1ccc(C)cc1)S(=O)(=O)c1c(C)noc1C	-	-	?	-	-	4.1µM
CCCOc1ccc(C(=O)N(CC(C)C)c2c(N)n(Cc3ccccc3)c(=O)[nH]c2=O)cc1	-	?	-	-	.	?
COC(=O)[C@]12CCCCC=C1N(Cc1ccc(Cl)cc1Cl)C(=O)[C@H](CC(=O)NCCCCc1ccccc1)C2	-	.	.	.	.	.
CC(C)OC(=O)CSc1nc2c(c(C3CC=CCC3)c1C#N)CCC2 (centres undefined)	-	?	-	-	-	.
CCOc1ccc(NC(=O)CN(c2cc(C)cc(C)c2)S(=O)(=O)c2c(C)noc2C)cc1	-	?	?	-	-	-
Cc1ccccc1CN(C)C(=O)[C@H](Cc1ccccc1)NC(=O)c1ccco1	-	8.3µM	-	-	.	?
CCOc1ccc(Oc2ccccc2NC(=O)CSCC(=O)Nc2cc(C)on2)cc1	-	?	8.9µM	-	.	?
CS(=O)(=O)N1CCc2cc(C(=O)Nc3ccc(COCC(F)(F)F)cc3)ccc21	-	?	11.2µM	-	-	?
O=C(C1CCCN(S(=O)(=O)c2cccc3nonc23)C1)N1CCN(c2cccc(Cl)c2)CC1 (centres undefined)	-	7.38µM	7.94µM	-	-	.
O=C(CN1CCN(C(=O)C2CC2)CC1)Nc1ccc(Cl)cc1F	-	-	-	-	.	?
COc1ccccc1-n1c(SCC(=O)Nc2ccc(F)cc2)nc2c(c1=O)SCC2	-	?	?	-	-	?
CN(c1ccccc1)c1nc(N2CCCC2)nc(-n2ccnc2)n1	-	?	?	-	-	5.2µM
OCCN1CCN(c2nc(NCc3ccco3)c3ccccc3n2)CC1	-	9.28µM	?	-	-	?
Cc1ccccc1NC(=O)NC1(C(=O)N2CCN(C)CC2)CCCCC1	-	-	-	-	-	-
CN(C)c1ccc2c(c1)Sc1cc(N(C)C)ccc1N2C(=O)c1ccccc1	?	1.7µM	-	-	-	3.7µM
C#CCOCCOCCOCCNc1nc(N2CCOCC2)nc(N2CCN(C(=O)CCCCCCCCCCNC(=O)[C@@H]([C@H](C)O)n3cc(C)nn3)CC2)n1	-	?	-	-	.	?
Cc1cc(C)c(NC(=O)CSc2nncn2-c2cccnc2)c(C)c1	-	11.7µM	-	-	-	-
COC(=O)c1[nH]c2ccc(C)cc2c1NC(=O)CCN1CCN(Cc2ccc3c(c2)OCO3)CC1	-	8.3µM	20µM	-	-	?
Cc1cccc(NC(=O)c2cnc3scc(C)n3c2=O)c1	-	-	-	-	-	-
Cc1cc(C)c(C#N)c(OCC(=O)c2ccc(Br)cc2)n1	-	4.7µM	?	-	-	?
O=C(O)CCn1c2c(c3ccccc31)CCCC2	-	.	-	-	-	-
SMILES	AMA1 RON2 block	Pf growth 96h	HCV inh	SARS PLpro yeast	NS1 function inh	Pf growth 48h
C/C(=N\NC(=O)CNC(=O)c1cccc(F)c1)c1ccc2ccccc2c1	-	-	?	-	-	-
CCn1c(Cn2nnc(-c3ccccc3)n2)nnc1SCC(=O)Nc1ccc(C(C)=O)cc1	-	?	?	-	-	?
CC(=O)OC1C2CCC1C(N1CCCCC1)CC2 (centres undefined)	-	-	-	-	.	-
CS(=O)(=O)c1ccc(-c2sc3ccccc3c2C(=O)NCCCN2CCOCC2)cc1	-	.	-	-	.	.
COc1cc(CC(NC(C)=O)C(=O)NC2CCN(C(=O)Nc3ccccc3Cl)CC2)cc(OC)c1 (centres undefined)	-	-	-	-	-	-
O=C(O)c1cccc(OS(=O)(=O)c2cc(Br)ccc2Br)c1	-	-	-	-	.	-
O=C(CSCC(=O)NN=Cc1ccccc1O)NN=Cc1ccccc1O	-	.	?	.	.	.
CCCNC(=O)c1ccc(N2CCC3(CC2)CC(c2ccccc2)=NO3)c(NC(=O)c2ccccc2)c1	-	5.9µM	-	-	-	?
Cc1nn(-c2ccccc2)c(C)c1-c1nnc(-c2c(C)nn(-c3ccccc3)c2C)o1	-	?	?	-	-	12µM
CCN(CC)Cc1cc(Nc2c3ccccc3nc3c4ccccc4n(C)c23)cc(CN(CC)CC)c1O	11µM	.	?	.	.	.
O=C1CSC(c2ccc([N+](=O)[O-])cc2)N1C1CCCCC1 (centres undefined)	-	0.47µM	-	-	.	-
NC(=O)c1ccc(NC(=O)CN2CCOCC2)cc1	-	-	-	-	-	-
c1cc2c3c(cccc3c1)NC1(CCC3(CC1)Nc1cccc4cccc(c14)N3)N2	?	6.6µM	?	-	-	9.3µM
CCN1CCN(c2ccc(S(=O)(=O)N3CCOCC3)cc2NC(=O)CC(C)C)CC1	-	-	-	-	.	-
COc1cccc(OCCNc2ccc([N+](=O)[O-])cn2)c1	-	?	-	-	.	-
Cc1sc2ncnc(NCC(C)(C)N3CCOCC3)c2c1C	-	?	5.6µM	-	?	.
CCOc1ccccc1-n1c(SCC(=O)N2CCCc3ccccc32)nnc1-c1cccnc1	-	?	?	-	-	?
Cc1ccc(Cl)cc1NC(C#N)c1ccccc1 (centres undefined)	-	-	-	-	-	-
c1ccc(N2CCN(c3cccc(-c4cc5ccccc5s4)n3)CC2)nc1	-	.	.	.	.	.
COc1c(F)c(F)c(C(=O)Nc2ccc(NC(=O)Cc3ccccc3)cc2)c(F)c1F	-	-	-	-	-	-
Cc1ccc(CNC(=O)c2ccc(N3CCC4(CC3)CC(c3cccc(Br)c3)=NO4)c(NC(=O)c3ccc(Br)cc3)c2)cc1	-	.	-	-	.	.
NS(=O)(=O)c1ccc(CNC(=O)c2cc(S(=O)(=O)N3CCOCC3)c(Cl)cc2Cl)cc1	-	?	-	-	.	-
CC(=O)c1ccc(NC(=O)C2Cc3ccccc3CN2C(=O)c2ccccc2)cc1 (centres undefined)	-	15µM	-	-	-	-
O=C(O)CN1C(=O)/C(=C\c2cc(Br)ccc2OCc2ccc(F)cc2)SC1=S	-	-	-	-	-	-

Assay outcomes deposited in PubChem BioAssay by National Center for Advancing Translational Sciences (NCATS).
